# Measured values: PubChem BioAssay AID686978 (National Center for Advancing Translational Sciences (NCATS), 2013)
# Values joined by “and” are separate entries in the source; they are usually repeats but may differ in a detail not shown here. Equal values may be shown once. Out of some 420,000 compounds screened, about 64,000 (15%) were called active. Another 27% or so got no clear call; they are omitted. Calls follow the shape of the dose curve; as a rule, active = well fitted inhibition curve with a large enough effect; inconclusive = small, poorly fitted or top-dose-only effect; inactive = flat fitted curve, though single readings scatter. Only a sample is shown. A call without a number means that no potency is given here.
# Assay: qHTS for Inhibitors of human tyrosyl-DNA phosphodiesterase 1 (TDP1): qHTS in cells in absence of CPT; also: nearly all actives have a fitted effect of over 55% in size
# Conditions: DT40 Tdp1-/- hTDP1 cells, no CPT, ATP luminescence, 48 h; activity change, negative = growth inhibition: at 46.2 µM (top of the series)
# Outline: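 Compound effects on proliferation are scored in DT40 Tdp1-/-;hTDP1 cells in the absence of CPT. ATP levels (CellTiter-Glo luminescence) are recorded after a ≥48 hr, 37 °C incubation.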
# Potency is read from the fitted curve at half-maximal effect.
row,SMILES,Potency
1,COC(CNC(=O)Cn1ncc2ccsc2c1=O)OC,inactive
2,CCOc1cc(/C=N/NC(=O)c2c(C)nc3ccc(Cl)cn23)ccc1O,8.2 µM (active)
3,Cc1cccc(-c2nc(SCC(=O)Nc3cc(C)on3)c3c(=O)n(C)c(=O)n(C)c3n2)c1,inactive
4,COc1cc(OC)cc(C(=O)Nc2ncc3c(n2)CC(C)(C)CC3=O)c1,inactive
5,COc1ccc(-n2nnnc2-c2nc3ccccc3s2)cc1,inactive
6,CC(NC(=O)C(=O)Nc1nccs1)c1ccccc1 (stereo unspecified),inactive
7,COc1cc(CNCc2cccs2)cc(Br)c1OC,inactive
8,COCc1c(N)c(C)nc(Cl)c1C#N,inactive
9,Cc1cccc(C)c1NC(=O)CNC(=O)c1c(C)nn(-c2ccccc2)c1C,inactive
10,Cc1ccc(C(C(=O)NC2CCCC2)N(Cc2ccco2)C(=O)CCC(=O)Nc2ccccn2)cc1 (stereo unspecified),16.4 µM (active)
11,NS(=O)(=O)c1cc2c(cc1Cl)NC(C(Cl)Cl)NS2(=O)=O (stereo unspecified),inactive
12,CCCCCOc1ccc(CSC2=NCCN2)cc1[N+](=O)[O-],23.1 µM (active)
13,O=C(Nc1ccccc1F)c1ccc(S(=O)(=O)N2CCCCCC2)cc1,inactive
14,C/C(=N\NC(=O)C1(C)CC1(Br)Br)c1ccc(C)cc1C (stereo unspecified),inactive
15,O=C1CCCC(O)=C1N=Nc1ccc(S(=O)(=O)N2CCOCC2)cc1,inactive
16,CC(C)NC(=O)NC(=O)COC(=O)c1ccc(NC(=O)CC#N)cc1,inactive
17,Cc1ccc(OCC(=O)Nc2ccc(OCc3cc(=O)n4c(C)csc4n3)cc2)cc1C,inactive
18,Cc1c(-c2cccc(NC(=O)C(C)(C)C)c2)nc2ncccn12,inactive
19,O=C(NCCN1C(=O)C2C3C=CC(C3)C2C1=O)Nc1ccccn1 (stereo unspecified),inactive
20,O=C(NCc1ccccn1)c1cc(-c2ccccc2Cl)on1,inactive
21,CC(=O)Nc1ccc(CC#N)cc1,inactive
22,Cn1c(=O)c2c(n3c4ccccc4nc13)NC(=O)CC2c1cccc(Cl)c1 (stereo unspecified),inactive
23,CC(C)c1cc(C(=O)O)on1,inactive
24,Cc1cc(NC(=O)CSCC(=O)NC(C)c2ccccc2)no1 (stereo unspecified),inactive
25,CCCCc1nc(SCC(=O)Nc2nnc(C(C)C)s2)n[nH]1,inactive
26,CC(=O)N1CCCc2cc(S(=O)(=O)N3CCCC(C(=O)N4CCN(c5cccc(Cl)c5)CC4)C3)ccc21 (stereo unspecified),2.59 µM (active) and 8.2 µM (active)
